# Assay outcomes: PubChem, several laboratories
# An excerpt weighted towards active compounds, which were near 28% of everything screened.
# CYP2C19 act: human CYP2C19 activators, primary screen, biochemical, luminescence. activation factor at 5 µM. Cytochrome P450 2C19 (Homo sapiens), P33261. AID 1025, 2008. 96,000 tested, under 10 active. recombinant CYP2C19, luciferin-H EGE luminescence; active compounds read high; 0 = fully inhibited enzyme, 1 = untreated enzyme;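 active = activation factor of at least 2 at 5 µM in the primary screen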
# Target sequence (P33261 whole entry, looked up): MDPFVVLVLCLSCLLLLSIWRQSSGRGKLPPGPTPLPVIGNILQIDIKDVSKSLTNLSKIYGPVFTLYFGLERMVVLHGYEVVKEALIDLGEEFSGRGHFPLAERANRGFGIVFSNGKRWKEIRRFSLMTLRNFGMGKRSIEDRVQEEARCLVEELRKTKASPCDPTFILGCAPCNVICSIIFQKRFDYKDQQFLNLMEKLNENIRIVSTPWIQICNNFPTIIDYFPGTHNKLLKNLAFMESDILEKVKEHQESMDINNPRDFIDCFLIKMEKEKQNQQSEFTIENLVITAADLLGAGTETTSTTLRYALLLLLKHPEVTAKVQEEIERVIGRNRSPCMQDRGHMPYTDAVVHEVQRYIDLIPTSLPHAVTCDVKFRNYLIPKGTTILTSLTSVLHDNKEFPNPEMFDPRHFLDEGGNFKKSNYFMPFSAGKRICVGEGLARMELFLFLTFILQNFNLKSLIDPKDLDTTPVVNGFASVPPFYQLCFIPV
# CYP2C9 inh: blockers of cytochrome P450 2C9 activity – biochemical, luminescence, ADME assay, primary screen; P11712; CYP2C9 Supersomes, luciferin-H conversion; inhibition, % at 5 µM; 20% of 96,000 active; AID 777, 2007;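 active = blocking of liver enzyme CYP2C9 beyond about 50% at 5 µM, limit read from the data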
# CYP2C19 inhib: blockers of cytochrome P450 2C19 activity – biochemical, luminescence, ADME assay, primary screen; P33261; CYP2C19 Supersomes, luciferin-H EGE luminescence, 30 min; inhibition, % at 5 µM; 21% of 96,000 active; AID 778, 2007;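 active = CYP2C19 inhibition above a set limit at 5 µM in the primary screen, cut at about 50% in these data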
# Plk1 PBD FP: Plk1 polo box domain binding inhibitors, primary screen, biochemical, fluorescence polarization; Serine/threonine-protein kinase PLK1 (Homo sapiens), P53350; Plk1 PBD phosphopeptide binding; inhibition, %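 (tested at about 20 µM)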; 0.13% of 97,000 active; AID 693, 2007; in the data active = inhibition above about 34%, passing the limit was not always enough
# CYP2C9 activ: human CYP2C9 activators, primary screen, biochemical, luminescence. Cytochrome P450 2C9 (Homo sapiens), P11712. recombinant CYP2C9, luciferin-H conversion; active compounds read high; factor 1 = untreated enzyme, 0 = blocked. activation factor at 5 µM. 1.4% of 96,000 active. AID 1024, 2008;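 active = activation factor of 2 or more for CYP2C9 at a 5 µM dose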
# PLK1 kinase inh: human PLK1 kinase inhibitors, primary screen, biochemical, TR-FRET; 0.53% of 97,000 active; recombinant PLK1 kinase, TR-FRET peptide phosphorylation; inhibition, % at 10 µM; Serine/threonine-protein kinase PLK1 (Homo sapiens), P53350;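 active = inhibition of 50% or more in the single-concentration screen; inactive = inhibition below 50%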
# Hits are given with their value; . = inactive; / = no result given.
SMILES,CYP2C19 act,CYP2C9 inh,CYP2C19 inhib,Plk1 PBD FP,CYP2C9 activ,PLK1 kinase inh
O=C1CCc2cc(S(=O)(=O)N3CCN(c4ccccc4F)CC3)ccc2N1,.,.,.,.,.,.
CCOC(=O)Cc1csc(NC(=O)c2ccc(Cl)nc2)n1,.,.,.,.,.,.
O=C(CN(c1ccc2c(c1)OCCO2)S(=O)(=O)c1ccccc1)NCc1ccco1,.,62,71,.,.,.
Cc1nn2cc(-c3ccccc3)nc2[nH]c1=O,.,73.8,.,.,.,.
CCOCCCNC(=O)CCSc1ccc(C)cc1,/,/,/,.,/,.
N#Cc1cc2c(nc1SCc1ccncc1)CCC2,.,87,100,.,.,.
Cc1oc(-c2ccccc2)nc1C(=O)OCC(=O)NC(=O)NCC(C)C,.,50.6,.,.,.,.
COc1ccc(CN(C(=O)CSc2nnc(-c3c[nH]c4ccccc34)o2)c2ccc(F)cc2)cc1OC,/,/,/,.,/,.
CCOC(=O)C1C(=O)CC(C)(O)C(C(=O)OCC)C1c1cccc(OC)c1 (stereo not given),.,.,.,.,.,.
O=C(CC(Sc1ccccc1)c1cccs1)c1ccco1 (stereo not given),.,95,100,.,.,.
CS(=O)(=O)N(CC(=O)N1CCOCC1)Cc1ccccc1,.,.,.,.,.,.
C=C(C)CSc1nncn1/N=C/c1ccc(OC)cc1,.,55,63,.,.,.
Cc1ccc(Cl)cc1NC(=O)CCC(=O)Nc1cc(Cl)ccc1C,.,.,.,.,.,.
COc1cc(S(=O)(=O)NCc2cccnc2)ccc1F,.,.,83.2,.,.,.
Cc1ccn2cc(-c3ccc(S(=O)(=O)N4CCOCC4)cc3)nc2c1,.,.,.,/,.,/
CC(=O)/C=C1\SC(CC(=O)O)C(=O)N1c1ccccc1 (stereo not given),.,.,.,.,.,.
O=C(C1CCN(S(=O)(=O)Cc2ccccc2)CC1)N1CCN(c2ncccn2)CC1,.,.,.,.,.,.
COc1ccccc1OC(=O)CN1C(=O)c2ccccc2C1=O,.,.,.,.,.,.
NC(=O)NC(=O)COC(=O)CCCc1c[nH]c2ccccc12,.,.,.,.,.,.
O=C(NCc1ccc2c(c1)OCO2)C1CCCN1C(=O)Nc1cccc(Cl)c1 (stereo not given),.,.,.,.,.,.
O=C(CSc1nnc(CCc2nc3ccccc3[nH]2)n1-c1ccccc1)NCc1ccco1,.,75,.,.,.,.
CCOC(=O)c1c(C)n(OCc2ccccc2)c2ccc3nonc3c12,.,60,.,.,.,.
O=C(CCCN1C(=O)c2ccccc2C1=O)Nc1sc2c(c1C(=O)NCc1ccco1)CCC2,.,96,65,.,.,.
Cc1ccc(NC(=O)CSc2nnc(Cn3cnc4ccccc43)o2)cc1,.,65,.,.,.,.
COC(=O)Cc1ccc2c3ccccc3n(C)c2c1,.,.,71.4,.,.,.
SMILES,CYP2C19 act,CYP2C9 inh,CYP2C19 inhib,Plk1 PBD FP,CYP2C9 activ,PLK1 kinase inh
C=CCN1CC(c2nc3ccccc3n2CCOc2ccccc2)CC1=O (stereo not given),.,73,60,.,.,.
Cc1ccc(NS(=O)(=O)c2ccc3c(c2)oc(=O)n3C)cc1F,.,76,56,.,.,.
CC1(C)Cc2nc3sc4c(SCC(=O)NCc5ccccc5)ncnc4c3cc2CO1,.,73,83,.,.,.
CC(C)c1ccc(NC(=O)C(c2ccccc2)N2CCC3(CC2)OCCO3)cc1 (stereo not given),.,.,.,.,.,.
CC(C)CNC(=S)NC1CC2CCCC(C1)N2Cc1cccs1 (stereo not given),.,.,.,.,.,.
CCOc1ccc(NC(=O)C2CC(=O)N(C)C(=Nc3ccc4c(c3)OCO4)S2)cc1 (stereo not given),.,.,.,.,.,.
O=C(Cc1c(C(=O)O)[nH]c2ccc(Cl)cc12)Nc1ccc2c(c1)OCCO2,.,.,.,.,.,.
Cc1ccc(C(=O)CC(=O)c2cc(Cl)ccc2O)cc1,.,.,.,.,.,.
c1cncc(-c2noc(CC3CCCCC3)n2)c1,.,.,80.5,.,.,.
CO/N=C(/CS(=O)(=O)Cc1ccccc1Cl)c1ccc(Cl)cc1Cl,.,.,52,.,.,.
Cc1ccc(NC(=O)NC(=O)CN2C(=O)NC3(CCCCCCC3)C2=O)c(C)c1,.,.,.,.,.,.
COc1cccc2c(C)nc(Nc3nc(CSc4nnc(C)s4)cc(=O)[nH]3)nc12,.,.,.,.,.,.
Cc1ccc(-n2nc(C)c(C3C(C#N)=C(N)OC4=C3C(=O)CCC4)c2Cl)cc1 (stereo not given),.,53,91,/,.,/
Cc1cccc(NC(=O)CCn2ccnc2C)c1,.,.,62,.,.,.
O=C(O)CC1C(=O)NCCN1Cc1ccc(F)c(F)c1 (stereo not given),/,/,/,.,/,65
COc1cccc(NC(=O)CSc2nc3ccccc3c(=O)n2CCCC(=O)N2CCCC2)c1,.,87.9,72.5,.,.,.
Cc1c(OCc2nn[nH]n2)ccc2c3c(c(=O)oc12)CCC(C)C3 (stereo not given),.,98,85,.,.,.
CCOC(=O)N1CCN(C(=O)CCCn2nc(C)c3sc4ccccc4c3c2=O)CC1,.,.,.,.,2.4,.
CCc1nc(SCc2ccccn2)c2c(=O)n(C)c(=O)n(C)c2n1,/,/,/,.,/,.
O=C(O)CCC(=O)N1CCN(c2nc(-c3ccccc3Cl)c3cc(Br)ccc3n2)CC1,.,.,.,.,.,.
CCOC(=O)c1c(NC(=S)NC(=O)c2ccc(Cn3cc(Cl)cn3)o2)sc2c1CCCCC2,.,.,.,.,.,.
O=C(NCc1n[nH]c(=S)n1-c1cccc(Cl)c1)c1ccc(S(=O)(=O)N2CCCC2)cc1,.,61.0,.,.,.,.
CCN(CC)S(=O)(=O)c1ccc(C(=O)NCCCN=C2NS(=O)(=O)c3ccccc32)cc1,/,/,/,.,/,.
Cc1ccc(C2NC(=O)NC3=C2CCc2ccccc23)cc1 (stereo not given),.,.,95,.,.,.
CCOC(=O)Cc1csc(NC(=O)c2ccc(Br)o2)n1,.,60,.,.,.,.
COc1cc(C2C3C(=O)N(c4ccccc4)C(=O)C3ON2c2ccccc2)cc(OC)c1OC (stereo not given),.,.,50,.,.,.
Cc1ccc(NC(=O)c2c(C(F)(F)F)nn(C)c2SCc2ccc(Cl)cc2)cc1C,.,100,65,.,.,.
